Measured values published in PubChem BioAssay AID624330 (Southern Research Specialized Biocontainment Screening …, 2012).
Out of some 340,000 compounds screened, about 2,100 (0.62%) were called active.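 The calls were made as follows: active = first-screen hits whose inhibition reached a set limit at any dose in the follow-up dose series; inconclusive = inhibition above the set first-screen limit but never retested; inactive = the rest.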 A selection follows. Entries with a potency or affinity are not part of this list.

These compounds were tested against Rac GTPase-activating protein 1 (Homo sapiens) (UniProt Q9H0H5) (assay: MgcRacGAP GTPase-activating activity inhibitors, confirmation, biochemical, ADP Hunter fluorescence, primary and confirmatory (AID 624330;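 also: fluorescence reports GDP produced by GAP-driven GTP hydrolysis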)). Conditions: MgcRacGAP-stimulated Rac1 GTP hydrolysis, at 30 µM, active compounds read high, GST-tagged Rac1 F28L mutant substrate.
Rac GTPase-activating protein 1 (Homo sapiens), sequence (Q9H0H5 whole entry, looked up): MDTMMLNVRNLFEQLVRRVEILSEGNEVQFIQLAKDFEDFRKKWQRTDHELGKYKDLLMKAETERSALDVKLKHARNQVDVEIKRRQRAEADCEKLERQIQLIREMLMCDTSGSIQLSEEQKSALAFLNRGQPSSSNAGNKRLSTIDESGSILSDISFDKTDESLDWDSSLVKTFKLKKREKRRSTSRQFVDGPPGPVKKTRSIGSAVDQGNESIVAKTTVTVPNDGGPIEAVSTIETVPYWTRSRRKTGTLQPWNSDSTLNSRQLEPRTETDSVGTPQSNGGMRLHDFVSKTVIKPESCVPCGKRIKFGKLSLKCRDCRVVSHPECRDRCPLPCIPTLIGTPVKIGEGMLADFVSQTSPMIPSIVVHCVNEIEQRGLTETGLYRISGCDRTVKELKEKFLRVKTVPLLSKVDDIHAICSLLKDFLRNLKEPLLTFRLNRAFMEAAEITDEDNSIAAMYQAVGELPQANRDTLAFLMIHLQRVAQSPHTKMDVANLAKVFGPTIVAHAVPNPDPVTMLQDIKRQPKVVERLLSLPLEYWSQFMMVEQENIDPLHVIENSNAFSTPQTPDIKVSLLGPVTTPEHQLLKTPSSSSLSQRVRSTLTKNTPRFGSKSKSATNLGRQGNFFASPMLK

inhibition, inactive:
Cc1ccc(-c2nc(N)sc2-c2ccccc2)cc1C 8.82%
Nc1nc(-c2ccccc2)c(-c2ccccc2)s1 10.3%
O=S(=O)(NCCCN1CCOCC1)c1ccc(Cl)s1 1.35%
C/C(=C\C(=O)c1cccnc1)Nc1ccc(C(=O)O)cc1 -0.69%
COc1ccc(NC(=O)c2ccc(C(=O)c3ccccc3)o2)cc1 1.49%
CC(=O)Nc1ccc(N/C(C)=C/C(=O)c2cccnc2)cc1 -2.43%
COc1ccc(N/C(C)=C/C(=O)c2ccccc2)cc1 10.4%
C/C(=C\C(=O)c1ccccc1)Nc1ccc(Cl)c(Br)c1 6.98%
O=C(Nc1ccccc1O)c1ccc(C(=O)c2ccccc2)o1 3.33%
CCN(CC(=O)NCc1ccc(Cl)cc1)C(=O)Cc1ccc(OC)cc1 5.69%
Cc1cc(C(=O)Nc2ccccc2[N+](=O)[O-])cs1 0.21%
CCOc1ccc(NC(=O)CN(C)C(=O)c2ccc(N3CCCCCC3)c([N+](=O)[O-])c2)cc1OCC 3.24%
CCOC(=O)c1ccc2ncc(C(=O)OCC)c(NCCN(C)C)c2c1 -0.66%
Cc1cc(NCCO)c2cc(O)ccc2n1 15%
CN(C)CCNc1ccc(-c2nn(C)c(=O)c3ccccc23)cc1[N+](=O)[O-] 3.29%
CCOC(=O)c1cnc2ccc(Cl)cc2c1NCCN(C)C 14.5%
CCN(CC)CCCNc1ncnc2ccccc12 8.44%
CCN(CC)CCCNC(=O)c1cc(-c2ccc(O)cc2)on1 25.9%
COC(=O)c1ccccc1NC(=O)c1sc(Cl)nc1C 6.47%
O=C1C=CC(=O)C(CNc2ccc(C(=O)OCc3ccccc3)cc2)=C1 19.7%
Fc1ccc(-c2nnc(N3CCOCC3)c3ccccc23)cc1F 10.8%
COC(=O)C(Cc1ccccc1)NC(=O)CNS(=O)(=O)c1ccc(Br)cc1 (stereo not given) -0.24%
CCOc1ccc2c(c1)C(=O)c1cc(OCC(=O)O)ccc1-2 13.8%
Cc1cc(OCCCCOc2ccc(S(N)(=O)=O)c(C)c2)ccc1S(N)(=O)=O 6.93%
CC[N+](CC)(CC)CCOc1ccc(/C=C/c2ccccc2)cc1 9.54%
CCCCOc1cccc(C(=O)O)c1 4%
O=C(c1ccc(Cl)c(S(=O)(=O)N2CCCCCC2)c1)N1CCCC(C(F)(F)F)C1 (stereo not given) 1.91%
COc1cccc(C(=O)NC2CCCc3ccccc32)c1 (stereo not given) 11.4%
Cn1c(O)c(/C=C2\C=Nc3ccccc32)sc1=Nc1ccc(C(=O)O)cc1 7.27%
Oc1nc(Nc2ccc(F)cc2)sc1/C=C1\C=Nc2ccccc21 10.4%
O=c1[nH]c(=S)[nH]c(O)c1/C=C1\C=Nc2ccccc21 -1.08%
CSc1nsc2nc(=O)c(/C=C3\C=Nc4ccccc43)c(N)n12 1.86%
CC(=O)c1ccc(-n2c(CCC(=O)O)ccc2-c2ccc(Br)cc2)cc1 11.4%
CCCN(CC(=O)Nc1cccc(Br)c1)CC(=O)Nc1ccc(F)c(F)c1F 8.26%
CCc1ccccc1S(=O)(=O)Cc1ccc(C(=O)NCc2cccs2)o1 1.89%
O=C(CN(CC1CCCO1)C(=O)Cn1nnc(-c2ccc(F)cc2)n1)NC1CCCCC1 (stereo not given) 3.03%
Cc1cccc(C(C)Nc2ccc([N+](=O)[O-])cn2)c1 (stereo not given) 1.95%
COC(=O)c1ccc(/C=C/C(=O)c2ccc(OC)cc2)cc1 4.33%
COc1ccc(/C=C/C(=O)c2ccc(O)cc2)cc1 4.28%
CCn1cc(C(=O)N2CCN(c3ccc(OC)cc3)CC2)c2cc(OC)c(OC)cc2c1=O 18.7%
CC(C)c1nnc(NC(=O)c2cccc(-n3cnnn3)c2)s1 10.5%
Cc1cc(C)nc(SCC(=O)NC2=NN=C(c3ccc(Br)cc3)CS2)n1 27.2%
Cc1ccc(C2=NN=C(NC(=O)CSc3nnc4c5ccccc5n(C)c4n3)SC2)cc1 28.8%
COc1ccc2nc(/C(C#N)=C\c3ccc(Oc4ccc([N+](=O)[O-])cn4)cc3)[nH]c2c1 5.92%
Cc1cccc(N2C(=O)Cc3ccccc3C2=O)c1 8.26%
Cc1ccc(C(c2nnnn2C2CCCC2)N2CCN(c3nc4ccccc4s3)CC2)cc1 (stereo not given) 4.8%
Cc1ccc(OCC(=O)N/N=C\c2cccn2C)c([N+](=O)[O-])c1 1.92%
COc1ccc2nc3cc(Cl)ccc3c(Nc3cc(C(C)C)c(O)cc3C)c2c1 7.74%
COc1ccc(N2CCN(Cc3nc4cc(Cl)ccc4c(=O)[nH]3)CC2)cc1 15.2%
CCOc1ccc(N2C(=O)CC(Cc3cc(C)cc(C)c3)C2=O)cc1 (stereo not given) 7.28%
Cc1ccc(N=Nc2ccc(O)cc2)c(Br)c1 14.6%
Cc1ccc(N=C(N)N=C(N)N)cc1 16.3%
CC(=O)C1C(c2cccc(F)c2)c2c(n[nH]c2C)CC1(C)O (stereo not given) 9.67%
CCC(=O)N1N=C(c2cccc(NS(C)(=O)=O)c2)CC1c1cccs1 (stereo not given) 11.9%
COc1cc(NCc2ccccc2)c2ncn(Cc3ccccc3)c2c1 6.64%
CCn1cc(C(=O)Nc2ccc(NC(=O)c3ccco3)cc2)c(=O)c2ccc(C)nc21 0.62%
Cc1cc(C(=O)CN2C(=O)NC3(CCCCC3)C2=O)c(C)n1Cc1ccc2c(c1)OCO2 0.78%
O=c1c(N=Nc2ccccc2)c[nH]n1-c1ccccc1 -5.5%
Nc1c(-c2ccccc2)cnn1-c1cccc([N+](=O)[O-])c1 5.5%
Cc1[nH]n(-c2cccc([N+](=O)[O-])c2)c(=O)c1-c1ccccc1 8.04%
Nc1c(-c2cccc(Cl)c2)cnn1-c1ccccc1 20.3%
COc1c[nH]n(-c2ccccc2)c(=O)c1=O 5.24%
S=c1[nH]cc(-c2ccccc2)n1-c1cccc(Cl)c1 6.88%
COC(=O)c1ccsc1NC(=O)c1ccco1 6.38%
COc1cc(C(=O)COC(=O)c2ccncc2)cc(OC)c1OC 4.46%
Cc1cc(C(=O)C(=O)N(C)C)c(C)n1-c1ccc(Cl)c(Cl)c1 14.3%
CC1CN(C(=O)c2ccc(NS(=O)(=O)c3cccc(Cl)c3)cc2)CC(C)O1 (stereo not given) 5.38%
NS(=O)(=O)c1ccc(N=Cc2c(O)n(-c3nccs3)c(=O)c3ccccc23)cc1 1.11%
Cc1ccc(NC(=O)N/C=C/c2ccco2)c(C)c1 7.78%
CNC(=S)N1CCc2sccc2C1C (stereo not given) 9.43%
N#Cc1c2ccc(OCC(=O)NCc3ccco3)cc2n2ccccc12 8.65%
CCOC(=O)Cc1csc(NC(=O)/C=C/c2ccco2)n1 7.86%
Nc1c2ccccc2nc2ccccc12 12.6%
CN(C)c1nc2ccccc2c(N)c1-c1ccccc1 31%
CC1(C)CC(NC(=O)C2CCC(=O)N(Cc3ccccc3F)C2)CC(C)(C)C1 (stereo not given) 6.51%
Cc1cc(C)c(S(N)(=O)=O)c(C)c1-n1cnnn1 1.87%
Cc1cc(C)c(S(=O)(=O)NC(C)C)c(C)c1-n1cnnn1 4.49%
COc1ccc(-c2nn(-c3ccccc3)cc2/C=N/NC(=S)NC(C)C)cc1OC 7.12%
CCOC(=O)C1CCN(C(=O)c2cc(S(=O)(=O)N3CCCCC3)ccc2C)CC1 -9.49%
CC(C)c1nc(SCC(=O)Nc2ccc(N3CCOCC3)cc2)c2ccccc2n1 9.39%
CN(C)c1ccc(NC(=O)CSc2nc(C3CC3)nc3ccccc23)cc1 -1.11%
COCCn1c(SCC(=O)c2ccc3c(c2)OCCO3)nnc1-c1ccco1 8.82%
O=C1NC(=O)N(c2ccccc2)C1=O 10%
O=C(O)COc1ccccc1/C=N/NC(=O)Cc1ccccc1 9.01%
CC(C)Cc1nc2sc3c(c2c(=O)n1N)CC(C)(C)OC3 -0.31%
Oc1ccc(C[C@H]2CNC(=S)N2CC2CCCN2C[C@H](Cc2ccc(O)cc2)N2C[C@H](Cc3ccccc3)N(CCc3ccccc3)C2=S)cc1 (stereo not given in full) 10.5%
Cc1cc2c(cc1S(=O)(=O)N1CC(C)CC(C)C1)OCC(=O)N2 (stereo not given) 1.63%
COc1cc(/C=C/C(=O)OCC(=O)Nc2c(C)n(C)n(-c3ccccc3)c2=O)cc(OC)c1OC -6.63%
COc1cc(/C=C/C(=O)OCC(=O)Nc2c(C)n(C)n(-c3ccccc3)c2=O)ccc1OCC#N 3.82%
Cc1c(NC(=O)C(C)OC(=O)/C=C/c2ccccc2)c(=O)n(-c2ccccc2)n1C (stereo not given) 2.8%
COc1cccc(/C=C/C(=O)OC(C)C(=O)Nc2c(C)n(C)n(-c3ccccc3)c2=O)c1 (stereo not given) 1.46%
CCCCCCn1c(CN2CCN(C)CC2)nc2c1c(=O)n(C)c(=O)n2C 0.38%
CCOC(=O)Cc1csc(NC(=O)CSc2nc(N)c3c(C)c(C)sc3n2)n1 -6.82%
O=C(CSc1nc2ccccc2o1)NCC1CCCO1 (stereo not given) 5.06%
CCC(c1nnnn1Cc1ccc(OC)cc1)N1CCN(c2ccc(OC)cc2)CC1 (stereo not given) 24.3%
